# Over roughly 1,000 compounds, “relative growth in counter assay (no AraC = 100%, AraC + DMSO = 0%)” has its median near -1.1; the highest 2% begin near 20. What follows is part of a selection rich in the highest values, with near analogues and random picks from the rest.
# Tested on: HEK293FT dCK*-only
# Test: relative growth in counter assay (no AraC = 100%, AraC + DMSO = 0%); higher = more growth rescue independent of IKZF1
# Settings: compound concentration: 5 uM; AraC concentration: 0.3 uM; overnight pretreatment + 4 days AraC
# Description: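 Growth recovery screen of the molecular-glue-like (Specs) library. HEK293FT cells expressing a dCK*-IKZF1 fusion (primary) or dCK* alone (counter) were pretreated overnight with compound at 5 uM, then given 0.3 uM AraC for 4 days. Hoechst nuclei were counted by imaging. Primary: normalised to pomalidomide (100%) and DMSO (0%), mean of 2 replicates. Counter: normalised to no-AraC (100%) and AraC+DMSO (0%), single replicate.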
row,Structure (SMILES),relative growth in counter assay
1,CC(C)CC(C(=O)Nc1ccc(S(=O)(=O)Nc2ccccn2)cc1)N1C(=O)c2ccccc2C1=O (stereo not given),0.21%
2,Cc1cc(C)nc(NS(=O)(=O)c2ccc(NC(=O)C(C)Oc3ccccc3F)cc2)n1 (stereo not given),5.27%
3,O=C1CCCN1CCOCC(=O)N1CCOC(c2cccc(Nc3nccs3)n2)C1 (stereo not given),-1.14%
4,Cc1cnc(Nc2cccc(C3CN(C(=O)CCC4CCCCC4)CCO3)n2)s1 (stereo not given),-1.73%
5,Cc1cnc(Nc2cccc(C3CN(C(=O)COc4cccc(F)c4)CCO3)n2)s1 (stereo not given),-7.34%
6,Cc1ccc(OCC(=O)Nc2ccc(S(=O)(=O)Nc3ncccn3)cc2)cc1C,2.12%
7,Cc1cc(C)nc(NS(=O)(=O)c2ccc(NS(=O)(=O)/C=C/c3ccccc3)cc2)n1,5.62%
8,Cc1ccc(Oc2cccc(N3C(=O)c4ccc(Oc5ccc(N)cc5)cc4C3=O)c2)cc1C,-3.99%
9,COc1ccc(-c2csc(Nc3ccc(S(=O)(=O)Nc4nc(C)cc(C)n4)cc3)n2)cc1,-6.81%
10,COc1ccc(C(=O)Nc2ccc(S(=O)(=O)Nc3ncccn3)cc2)cc1OC,-2.72%
11,CCOCCC(=O)Nc1ccc(S(=O)(=O)Nc2nccc(C)n2)cc1,-2.85%
12,CNC(=O)C1(c2cccc(Nc3ncc(C)s3)n2)CCN(C(=O)C2CCCCC2)CC1,-21.2%
13,O=C(Nc1ccc(S(=O)(=O)Nc2ccccn2)cc1)c1cc2ccccc2o1,-2.82%
14,CCOC(=O)c1nc[nH]c1C(=O)N1CCOC(c2cccc(Nc3ncc(C)s3)n2)C1 (stereo not given),-2.22%
15,O=C(CCCOc1ccccc1)Nc1ccc(S(=O)(=O)Nc2ncccn2)cc1,2.79%
16,CC(C)(C)c1ccccc1OCC(=O)Nc1ccc(S(=O)(=O)Nc2ccccn2)cc1,4.41%
17,COc1ccc(C(=O)Nc2ccc(S(=O)(=O)Nc3cc(C)nc(C)n3)cc2)cc1,-14%
18,CN(CC(=O)N1CCOC(c2cccc(Nc3nccs3)n2)C1)Cc1ccccc1F (stereo not given),0.79%
19,Cc1cnc(Nc2cccc(C3CCN(CC(=O)Nc4c(F)cccc4F)CC3)n2)s1,-16.6%
20,Cc1cnc(Nc2cccc(C3CCN(C(=O)C4(NC(=O)C(C)C)CCCCC4)CC3)n2)s1,-24.4%
21,CC(=O)Nc1ccc(C(=O)Nc2ccc(S(=O)(=O)Nc3nccc(C)n3)cc2)cc1,-3.58%
22,Cn1c(SCC(=O)Nc2ccccn2)nc2ccccc21,0.85%
23,COC(C)(C)C(=O)N1CCOC(c2cccc(Nc3ncc(C)s3)n2)C1 (stereo not given),-13%
24,COC1CCCC(C(=O)N2CCOC(c3cccc(Nc4ncc(C)s4)n3)C2)C1 (stereo not given),-9.41%
25,CC(Oc1ccccc1)C(=O)Nc1ccc(S(=O)(=O)Nc2ncccn2)cc1 (stereo not given),0.06%

# From the supplement of paper PMC12340641
